# Key:
# Assay in all cases: DAPPL (digital affinity profiling via proximity ligation, sequencing); 10 mM Tris-HCl pH 7.5, 50 mM NaCl, 1 mM DTT, 4% glycerol, room temperature, 30 min; GST-TFs on glutathione beads, 16-mer random dsDNA library, 0.1% formaldehyde crosslink after washing; high values mean tight binding
# Details in all cases: protein: recombinant; tags: N-terminal GST; dsDNA, one strand shown
# FLI1 = target: T1, FLI1 (Homo sapiens, UniProt Q01543 1-452)
# T1 sequence: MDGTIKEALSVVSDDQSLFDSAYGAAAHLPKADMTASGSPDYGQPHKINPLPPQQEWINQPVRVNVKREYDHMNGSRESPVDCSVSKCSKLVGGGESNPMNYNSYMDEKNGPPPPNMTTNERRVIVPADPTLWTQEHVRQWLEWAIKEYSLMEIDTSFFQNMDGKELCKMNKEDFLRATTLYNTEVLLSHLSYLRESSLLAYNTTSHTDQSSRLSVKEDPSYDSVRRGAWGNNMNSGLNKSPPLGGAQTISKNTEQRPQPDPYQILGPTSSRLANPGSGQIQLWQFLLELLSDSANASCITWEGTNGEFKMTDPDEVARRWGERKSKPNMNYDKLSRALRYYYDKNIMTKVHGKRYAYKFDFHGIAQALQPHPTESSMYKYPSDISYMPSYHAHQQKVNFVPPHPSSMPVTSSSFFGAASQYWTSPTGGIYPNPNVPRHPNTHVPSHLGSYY
# Outline: (§1)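 Binding signal is each hexamer's read frequency for a factor divided by its frequency in the tag-only sample. The factors were GST-fused human transcription factors from yeast, captured on glutathione beads, DNA-barcoded and pooled with that sample. Pools were incubated with 200 nmole of a random double-stranded 16-mer DNA library in Tris/NaCl/DTT/glycerol buffer at room temperature for 30 min, then washed, crosslinked with 0.1% formaldehyde, proximity-ligated with BsaI/T4 ligase (1 h, 37 °C), PCR-amplified and sequenced on an Illumina NextSeq500.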
# ELK1 = target: T2, ELK1 (Homo sapiens, UniProt P19419 1-428)
# T2 sequence: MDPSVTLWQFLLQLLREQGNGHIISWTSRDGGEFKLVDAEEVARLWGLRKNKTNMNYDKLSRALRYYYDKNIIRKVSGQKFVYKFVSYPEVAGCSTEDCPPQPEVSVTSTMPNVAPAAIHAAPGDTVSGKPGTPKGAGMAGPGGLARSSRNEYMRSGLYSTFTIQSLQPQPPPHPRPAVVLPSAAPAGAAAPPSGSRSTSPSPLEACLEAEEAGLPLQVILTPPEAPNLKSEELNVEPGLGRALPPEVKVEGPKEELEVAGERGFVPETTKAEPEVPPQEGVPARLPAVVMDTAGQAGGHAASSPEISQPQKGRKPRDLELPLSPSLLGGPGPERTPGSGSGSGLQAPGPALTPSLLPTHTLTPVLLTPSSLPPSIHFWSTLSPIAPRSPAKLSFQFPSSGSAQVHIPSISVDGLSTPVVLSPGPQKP
# Outline: as §1
# GABPA = target: T3, GABPA (Homo sapiens, UniProt Q06546 1-454)
# T3 sequence: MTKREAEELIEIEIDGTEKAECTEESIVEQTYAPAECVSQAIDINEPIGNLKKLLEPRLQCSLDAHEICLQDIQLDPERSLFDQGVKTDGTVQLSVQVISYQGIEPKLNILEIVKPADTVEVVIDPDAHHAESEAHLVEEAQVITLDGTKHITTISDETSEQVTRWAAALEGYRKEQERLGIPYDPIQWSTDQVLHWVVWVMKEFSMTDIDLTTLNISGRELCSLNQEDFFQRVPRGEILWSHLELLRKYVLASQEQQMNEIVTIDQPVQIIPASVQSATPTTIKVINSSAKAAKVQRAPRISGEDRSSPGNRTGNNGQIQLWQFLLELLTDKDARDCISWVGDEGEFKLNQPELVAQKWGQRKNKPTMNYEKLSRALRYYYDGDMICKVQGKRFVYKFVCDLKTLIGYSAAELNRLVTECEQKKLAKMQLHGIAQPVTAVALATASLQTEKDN
# Outline: as §1
# ERG = target: T4, ERG (Homo sapiens, UniProt P11308 1-479)
# T4 sequence: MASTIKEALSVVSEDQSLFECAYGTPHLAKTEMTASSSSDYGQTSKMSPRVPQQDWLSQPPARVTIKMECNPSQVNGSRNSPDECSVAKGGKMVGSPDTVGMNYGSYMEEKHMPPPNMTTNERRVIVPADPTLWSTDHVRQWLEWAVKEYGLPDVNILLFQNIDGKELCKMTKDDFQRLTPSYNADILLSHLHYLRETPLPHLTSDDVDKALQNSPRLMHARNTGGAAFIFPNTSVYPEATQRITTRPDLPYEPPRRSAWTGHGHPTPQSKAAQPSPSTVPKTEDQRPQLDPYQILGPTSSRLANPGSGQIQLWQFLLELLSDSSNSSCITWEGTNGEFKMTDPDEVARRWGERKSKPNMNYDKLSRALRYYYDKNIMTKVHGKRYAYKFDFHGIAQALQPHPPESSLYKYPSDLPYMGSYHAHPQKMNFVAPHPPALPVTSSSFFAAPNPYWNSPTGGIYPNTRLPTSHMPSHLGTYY
# Outline: as §1
# ELF1 = ELF1 (Homo sapiens, UniProt P32519 1-619)
# Outline: as §1
# EHF = target: T5, EHF (Homo sapiens, UniProt Q9NZC4 1-300)
# T5 sequence: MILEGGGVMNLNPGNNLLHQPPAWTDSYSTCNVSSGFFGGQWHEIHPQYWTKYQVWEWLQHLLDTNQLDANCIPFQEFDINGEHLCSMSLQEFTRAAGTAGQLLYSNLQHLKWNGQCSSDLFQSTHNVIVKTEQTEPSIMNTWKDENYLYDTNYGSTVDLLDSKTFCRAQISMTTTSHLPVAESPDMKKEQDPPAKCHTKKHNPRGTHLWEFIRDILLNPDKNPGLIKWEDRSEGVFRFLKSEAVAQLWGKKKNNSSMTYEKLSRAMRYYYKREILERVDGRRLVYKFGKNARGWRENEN
# Outline: as §1
# SPI1 = SPI1 (Homo sapiens, UniProt P17947 1-270)
# Outline: as §1
# SPIB = SPIB (Homo sapiens, UniProt Q01892 1-262)
# Outline: as §1
# ETV5 = ETV5 (Homo sapiens, UniProt P41161 1-510)
# Outline: as §1
# ELF4 = ELF4 (Homo sapiens, UniProt Q99607 1-663)
# Outline: as §1
# ETV2 = target: T6, ETV2 (Homo sapiens, UniProt O00321 1-342)
# T6 sequence: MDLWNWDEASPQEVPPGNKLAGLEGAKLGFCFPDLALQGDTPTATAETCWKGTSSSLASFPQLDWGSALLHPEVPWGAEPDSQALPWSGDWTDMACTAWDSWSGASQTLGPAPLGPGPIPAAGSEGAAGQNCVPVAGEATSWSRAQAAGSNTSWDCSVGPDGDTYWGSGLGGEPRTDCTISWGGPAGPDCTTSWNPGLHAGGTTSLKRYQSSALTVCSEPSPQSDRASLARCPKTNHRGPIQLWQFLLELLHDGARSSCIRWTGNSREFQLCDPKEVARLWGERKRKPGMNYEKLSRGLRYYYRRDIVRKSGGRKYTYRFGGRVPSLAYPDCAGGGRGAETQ
# Outline: as §1
# ELF3 = target: T7, ELF3 (Homo sapiens, UniProt P78545 1-371)
# T7 sequence: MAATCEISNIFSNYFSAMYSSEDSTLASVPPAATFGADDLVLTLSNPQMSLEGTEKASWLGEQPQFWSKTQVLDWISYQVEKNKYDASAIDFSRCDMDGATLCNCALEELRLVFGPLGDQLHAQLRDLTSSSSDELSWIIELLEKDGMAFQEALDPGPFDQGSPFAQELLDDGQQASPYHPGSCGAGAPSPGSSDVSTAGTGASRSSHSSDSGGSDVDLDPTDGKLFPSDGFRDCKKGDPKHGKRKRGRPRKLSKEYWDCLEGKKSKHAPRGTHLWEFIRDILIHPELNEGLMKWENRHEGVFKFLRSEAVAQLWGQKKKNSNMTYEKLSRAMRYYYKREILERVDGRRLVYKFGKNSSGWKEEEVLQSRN
# Outline: as §1
# ETV1 = ETV1 (Homo sapiens, UniProt P50549 1-477)
# Outline: as §1
# ERF = target: T8, ERF (Homo sapiens, UniProt P50548 1-548)
# T8 sequence: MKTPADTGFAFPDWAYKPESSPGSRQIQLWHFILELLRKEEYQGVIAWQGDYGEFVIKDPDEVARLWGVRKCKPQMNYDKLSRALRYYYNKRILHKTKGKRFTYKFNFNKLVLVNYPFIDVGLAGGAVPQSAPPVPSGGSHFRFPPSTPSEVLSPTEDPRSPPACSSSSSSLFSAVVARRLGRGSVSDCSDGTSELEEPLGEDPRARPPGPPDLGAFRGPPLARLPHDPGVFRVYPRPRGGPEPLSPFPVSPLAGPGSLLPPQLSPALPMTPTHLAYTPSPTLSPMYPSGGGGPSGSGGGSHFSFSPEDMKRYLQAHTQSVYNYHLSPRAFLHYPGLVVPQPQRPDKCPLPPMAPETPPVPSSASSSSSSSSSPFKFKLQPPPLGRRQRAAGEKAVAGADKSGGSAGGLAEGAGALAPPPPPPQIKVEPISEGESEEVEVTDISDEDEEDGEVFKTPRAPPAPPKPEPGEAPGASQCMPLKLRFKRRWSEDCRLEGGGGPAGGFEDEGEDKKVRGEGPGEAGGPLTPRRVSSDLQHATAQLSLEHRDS
# Outline: as §1
# ETV3L = target: T9, ETV3L (Homo sapiens, UniProt Q6ZN32 1-361)
# T9 sequence: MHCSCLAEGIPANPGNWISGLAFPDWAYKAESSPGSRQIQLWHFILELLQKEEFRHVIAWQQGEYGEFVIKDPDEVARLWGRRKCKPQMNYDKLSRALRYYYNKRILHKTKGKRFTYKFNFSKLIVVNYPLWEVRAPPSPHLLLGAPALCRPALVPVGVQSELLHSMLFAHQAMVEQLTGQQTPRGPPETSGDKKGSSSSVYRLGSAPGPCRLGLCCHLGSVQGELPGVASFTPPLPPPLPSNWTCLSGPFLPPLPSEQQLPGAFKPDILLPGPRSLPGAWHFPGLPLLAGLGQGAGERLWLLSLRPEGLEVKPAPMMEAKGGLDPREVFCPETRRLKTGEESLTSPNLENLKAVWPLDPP
# Outline: as §1
# ETV7 = target: T10, ETV7 (Homo sapiens, UniProt Q9Y603 1-341)
# T10 sequence: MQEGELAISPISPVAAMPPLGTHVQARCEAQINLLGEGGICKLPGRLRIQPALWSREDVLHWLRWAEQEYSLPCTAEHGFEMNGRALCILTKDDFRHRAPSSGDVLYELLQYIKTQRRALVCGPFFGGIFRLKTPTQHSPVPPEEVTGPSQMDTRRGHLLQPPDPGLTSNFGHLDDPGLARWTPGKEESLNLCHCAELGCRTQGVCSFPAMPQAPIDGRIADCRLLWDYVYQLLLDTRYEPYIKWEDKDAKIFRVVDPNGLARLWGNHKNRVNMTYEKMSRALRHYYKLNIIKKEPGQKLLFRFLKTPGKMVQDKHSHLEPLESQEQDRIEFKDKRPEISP
# Outline: as §1
# ETV3 = target: T11, ETV3 (Homo sapiens, UniProt P41162-2 1-143)
# T11 sequence: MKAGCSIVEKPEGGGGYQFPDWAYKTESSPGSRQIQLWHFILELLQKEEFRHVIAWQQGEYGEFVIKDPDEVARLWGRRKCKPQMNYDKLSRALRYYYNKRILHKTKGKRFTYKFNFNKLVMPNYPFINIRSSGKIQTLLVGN
# Outline: as §1
# ETV6 = ETV6 (Homo sapiens, UniProt P41212 1-452)
# Outline: as §1
# Sequence of ETV6 (P41212 whole entry): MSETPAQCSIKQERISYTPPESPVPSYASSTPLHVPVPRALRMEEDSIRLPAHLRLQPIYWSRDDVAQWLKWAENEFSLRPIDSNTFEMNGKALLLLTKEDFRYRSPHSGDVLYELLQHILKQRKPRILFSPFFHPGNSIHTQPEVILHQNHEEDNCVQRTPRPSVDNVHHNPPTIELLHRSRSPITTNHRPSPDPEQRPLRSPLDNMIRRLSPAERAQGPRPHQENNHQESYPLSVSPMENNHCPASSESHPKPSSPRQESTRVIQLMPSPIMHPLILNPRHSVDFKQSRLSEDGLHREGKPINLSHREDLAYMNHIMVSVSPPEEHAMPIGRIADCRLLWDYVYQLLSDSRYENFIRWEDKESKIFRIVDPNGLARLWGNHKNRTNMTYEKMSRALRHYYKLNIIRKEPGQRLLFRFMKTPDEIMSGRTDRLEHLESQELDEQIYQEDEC
# Sequence of SPIB (Q01892 whole entry): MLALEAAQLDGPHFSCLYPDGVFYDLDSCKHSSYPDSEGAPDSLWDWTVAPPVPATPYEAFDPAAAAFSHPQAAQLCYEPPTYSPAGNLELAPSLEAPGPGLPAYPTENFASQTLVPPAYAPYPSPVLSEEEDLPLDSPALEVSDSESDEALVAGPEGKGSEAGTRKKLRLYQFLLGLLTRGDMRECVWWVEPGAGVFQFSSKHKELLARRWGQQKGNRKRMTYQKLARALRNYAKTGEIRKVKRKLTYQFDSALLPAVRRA
# Sequence of ELF4 (Q99607 whole entry): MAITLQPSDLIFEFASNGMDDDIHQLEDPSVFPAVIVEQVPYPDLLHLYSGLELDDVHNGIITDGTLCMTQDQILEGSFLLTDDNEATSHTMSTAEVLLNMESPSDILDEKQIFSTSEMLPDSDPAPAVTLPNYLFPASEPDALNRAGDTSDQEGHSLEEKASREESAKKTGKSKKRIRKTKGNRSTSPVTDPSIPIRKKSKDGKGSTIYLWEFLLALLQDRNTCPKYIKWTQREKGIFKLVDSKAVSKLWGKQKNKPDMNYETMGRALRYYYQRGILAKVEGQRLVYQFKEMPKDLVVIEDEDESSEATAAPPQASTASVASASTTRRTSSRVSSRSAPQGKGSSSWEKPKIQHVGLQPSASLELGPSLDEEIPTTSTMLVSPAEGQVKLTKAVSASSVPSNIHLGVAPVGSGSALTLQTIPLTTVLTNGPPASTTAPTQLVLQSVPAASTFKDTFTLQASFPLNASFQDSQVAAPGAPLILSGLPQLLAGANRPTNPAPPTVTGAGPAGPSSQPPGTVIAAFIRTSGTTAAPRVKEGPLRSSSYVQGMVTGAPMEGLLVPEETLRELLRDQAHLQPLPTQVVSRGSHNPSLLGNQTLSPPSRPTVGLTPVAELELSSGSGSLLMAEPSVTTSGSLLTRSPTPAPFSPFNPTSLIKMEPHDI
# Sequence of ELF1 (P32519 whole entry): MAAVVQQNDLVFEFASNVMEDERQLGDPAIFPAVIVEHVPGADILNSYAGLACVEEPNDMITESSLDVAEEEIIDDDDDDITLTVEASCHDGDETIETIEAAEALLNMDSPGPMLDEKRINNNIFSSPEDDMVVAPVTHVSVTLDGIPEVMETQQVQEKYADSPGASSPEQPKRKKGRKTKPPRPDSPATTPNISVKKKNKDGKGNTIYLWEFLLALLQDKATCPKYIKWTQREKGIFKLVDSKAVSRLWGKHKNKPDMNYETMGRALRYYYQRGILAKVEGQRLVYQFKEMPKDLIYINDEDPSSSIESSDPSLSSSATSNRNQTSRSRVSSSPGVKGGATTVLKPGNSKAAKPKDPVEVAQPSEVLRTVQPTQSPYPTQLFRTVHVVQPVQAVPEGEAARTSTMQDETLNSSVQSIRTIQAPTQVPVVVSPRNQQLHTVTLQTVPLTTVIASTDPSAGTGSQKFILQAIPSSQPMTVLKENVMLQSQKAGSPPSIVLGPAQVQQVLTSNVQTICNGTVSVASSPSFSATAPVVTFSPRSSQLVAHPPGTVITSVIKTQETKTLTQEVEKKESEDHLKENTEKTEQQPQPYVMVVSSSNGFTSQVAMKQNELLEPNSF
# Sequence of ETV5 (P41161 whole entry): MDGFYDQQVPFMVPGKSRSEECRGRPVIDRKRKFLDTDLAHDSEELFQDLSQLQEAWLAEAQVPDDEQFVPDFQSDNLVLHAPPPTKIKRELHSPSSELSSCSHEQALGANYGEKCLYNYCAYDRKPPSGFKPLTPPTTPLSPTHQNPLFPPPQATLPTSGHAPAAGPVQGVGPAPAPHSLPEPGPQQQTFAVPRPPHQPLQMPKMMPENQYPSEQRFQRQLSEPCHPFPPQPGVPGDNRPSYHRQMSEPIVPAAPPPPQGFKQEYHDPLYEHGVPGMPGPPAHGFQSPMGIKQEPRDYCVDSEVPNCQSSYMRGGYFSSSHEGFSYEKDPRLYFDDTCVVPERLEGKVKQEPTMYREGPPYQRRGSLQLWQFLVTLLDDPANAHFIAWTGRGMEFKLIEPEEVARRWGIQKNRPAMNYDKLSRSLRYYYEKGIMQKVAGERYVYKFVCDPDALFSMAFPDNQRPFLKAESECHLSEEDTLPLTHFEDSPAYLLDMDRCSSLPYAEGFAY
# Sequence of ETV1 (P50549 whole entry): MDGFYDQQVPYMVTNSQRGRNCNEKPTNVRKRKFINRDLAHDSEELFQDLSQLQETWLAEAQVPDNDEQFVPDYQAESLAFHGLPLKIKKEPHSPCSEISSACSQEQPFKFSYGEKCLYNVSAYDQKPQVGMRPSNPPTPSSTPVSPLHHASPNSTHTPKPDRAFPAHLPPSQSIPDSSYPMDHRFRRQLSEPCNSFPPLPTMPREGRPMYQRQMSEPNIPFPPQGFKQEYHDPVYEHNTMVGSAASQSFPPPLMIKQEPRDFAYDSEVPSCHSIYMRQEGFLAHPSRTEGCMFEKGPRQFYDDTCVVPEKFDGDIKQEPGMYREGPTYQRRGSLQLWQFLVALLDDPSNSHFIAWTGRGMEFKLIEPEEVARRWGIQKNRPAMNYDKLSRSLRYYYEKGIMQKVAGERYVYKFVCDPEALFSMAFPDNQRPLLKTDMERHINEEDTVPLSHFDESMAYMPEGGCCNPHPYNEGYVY
sequence,measurement,setting,value
CGTAGC,binding signal,FLI1,"1.13 fold enrichment (6-mer frequency, TF over GST control)"
same,binding signal,ELK1,"1.07 fold enrichment (6-mer frequency, TF over GST control)"
same,binding signal,GABPA,"1.08 fold enrichment (6-mer frequency, TF over GST control)"
same,binding signal,ERG,"1.04 fold enrichment (6-mer frequency, TF over GST control)"
same,binding signal,ELF1,"1.1 fold enrichment (6-mer frequency, TF over GST control)"
same,binding signal,EHF,"1.05 fold enrichment (6-mer frequency, TF over GST control)"
same,binding signal,SPI1,"1.04 fold enrichment (6-mer frequency, TF over GST control)"
same,binding signal,SPIB,"1.07 fold enrichment (6-mer frequency, TF over GST control)"
same,binding signal,ETV5,"1.08 fold enrichment (6-mer frequency, TF over GST control)"
same,binding signal,ELF4,"1.07 fold enrichment (6-mer frequency, TF over GST control)"
same,binding signal,ETV2,"1.03 fold enrichment (6-mer frequency, TF over GST control)"
same,binding signal,ELF3,"1.12 fold enrichment (6-mer frequency, TF over GST control)"
same,binding signal,ETV1,"1.15 fold enrichment (6-mer frequency, TF over GST control)"
same,binding signal,ERF,"1.03 fold enrichment (6-mer frequency, TF over GST control)"
same,binding signal,ETV3L,"1.09 fold enrichment (6-mer frequency, TF over GST control)"
same,binding signal,ETV7,"1.09 fold enrichment (6-mer frequency, TF over GST control)"
same,binding signal,ETV3,"1.04 fold enrichment (6-mer frequency, TF over GST control)"
same,binding signal,ETV6,"1.1 fold enrichment (6-mer frequency, TF over GST control)"
